Screens: PubChem, National Center for Advancing Translational Sciences (NCATS)
PNC inhibitor: perinucleolar compartment assembly inhibition. PC3M PTB-GFP, PNC prevalence imaging, 16 h; stronger effect = lower value. activity change (PNC), negative = inhibition, % at 10 µM. 140,000 tested, 3.1% active;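 active = readout at or below -70, meaning at least 70% loss of cells showing the perinucleolar compartment, a nuclear body marking cancer cells; inconclusive = readout between -30 and a set limit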;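 note: plate controls were DMSO wells for no effect and camptothecin positive control wells for full effect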
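Read-out is percentage of cells bearing a perinucleolar compartment, from automated 20x imaging of fixed, Hoechst-stained PC3M PTB-GFP cells. Cells were seeded 4 h, then exposed 16 h to compound (23 nl of library stock) in duplicate plates.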
ALDH1A1 inh: blocks purified human ALDH1A1 activity; Purified ALDH1A1, NADH fluorescence, propionaldehyde substrate; Potency, µM (series often up to 75.3 µM), inactives show top-dose activity, negative = inhibition, most hits filed as inhibitors; 220,000 tested, 7.3% active; AID 1030; active = well fitted inhibition curve with a large enough effect, not every such curve was filed as active; inconclusive = small, poorly fitted or top-dose-only effect, or another doubt; inactive = no such curve, though single readings can be large or run the other way;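 note: potency is the fitted concentration of half-maximal effect; plate controls were no enzyme wells and a reference inhibitor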
NPSR antagonist: neuropeptide S receptor (human) antagonism, cAMP; Q6W5P4; CHO-NPSR cells, cAMP TR-FRET, antagonist mode; Potency, µM (highest dose often 38.3 µM), inactives show top-dose activity change, negative = inhibition, most hits filed as inhibitors; 220,000 tested, 1% active; AID 1461; note: potency is the fitted concentration of half-maximal effect; nearly all actives have a fitted effect of over 50% in size
HPGD inh: HPGD (human) dehydrogenase inhibition; P15428; purified HPGD, NADH fluorescence kinetic, PGE2 substrate; Potency, µM, without a hit: at the top dose activity change, negative = inhibition, actives largely listed as inhibitors; 150,000 tested, 4.3% active; active = well fitted inhibition curve with a large enough effect, not every such curve was filed as active; inconclusive = small, poorly fitted or top-dose-only effect, or another doubt; inactive = no such curve, though single readings can be large or run the other way; note: potency is the fitted concentration of half-maximal effect
Target sequence (P15428 whole entry, looked up): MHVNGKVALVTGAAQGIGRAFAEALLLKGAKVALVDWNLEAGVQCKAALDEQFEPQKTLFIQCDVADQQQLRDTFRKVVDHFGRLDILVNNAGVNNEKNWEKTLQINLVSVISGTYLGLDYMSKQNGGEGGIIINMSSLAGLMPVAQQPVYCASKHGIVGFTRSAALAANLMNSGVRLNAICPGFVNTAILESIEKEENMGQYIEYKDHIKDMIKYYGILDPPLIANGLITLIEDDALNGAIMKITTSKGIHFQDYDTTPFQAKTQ
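20 nM HPGD preincubated 15 min at room temperature with compound in 50 mM Tris-HCl pH 8, 0.01% Tween 20. Started with 1 mM NAD+ and 30 uM prostaglandin E2; NADH fluorescence (360/450 nm) read 5 times over 30-s intervals, last minus first.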
IMPase inh: cell-permeable inhibitors of inositol monophosphatase (IMPase). AID 901. P97697. CHO-M1 cells, IP1 accumulation, HTRF TR-FRET ratio. inhibition (IP1 accumulation), % at 46.1 µM. 120,000 tested, under 10 active; active = well fitted curve in the direction sought with a large enough effect in the signal ratio, not every such curve was filed as active; inconclusive = small, poorly fitted or top-dose-only effect, or a change in a side signal; inactive = no such curve, though single readings can be large or run the other way; the % refers to the signal ratio;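 note: cells stimulated with carbachol in lithium chloride buffer; plate controls were DMSO basal wells for no effect and reference inhibitor wells for full effect; higher means more IMPase inhibition seen as more IP1 and lower FRET ratio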
Target sequence (P97697 whole entry, looked up): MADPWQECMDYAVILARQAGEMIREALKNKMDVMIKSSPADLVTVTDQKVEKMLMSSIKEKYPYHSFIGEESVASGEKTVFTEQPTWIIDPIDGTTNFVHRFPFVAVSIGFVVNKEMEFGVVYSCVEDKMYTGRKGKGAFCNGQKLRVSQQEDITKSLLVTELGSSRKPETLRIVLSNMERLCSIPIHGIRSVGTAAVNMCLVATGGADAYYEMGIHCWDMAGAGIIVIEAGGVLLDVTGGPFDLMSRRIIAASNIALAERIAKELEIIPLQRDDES
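In this qHTS, compounds (final up to 46 uM) act on CHO-M1 cells that are then activated through the M1 receptor with carbachol, in pH 7.4 buffer containing 50 mM LiCl, for 30 min. IP1 accumulation is quantified by the IP-One immunoassay.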
IMPase Li inh: IMPase inhibition in cells with lithium potentiation; CHO-M1 cells, IP1 TR-FRET (IP-One), carbachol + lithium; AID 1457; 210,000 tested, 0.35% active; Potency, µM (series often up to 59.4 µM), for the others: at the highest dose activity, negative = IMPase inhibition, most hits filed as inhibitors;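 note: IP1 builds up when IMPase is blocked and the TR-FRET signal falls; potency is the fitted concentration of half-maximal effect; plate controls were basal vehicle for no effect and high inhibitor control for full effect; nearly all actives have a fitted effect of over 50% in size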
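Concentration–response in CHO-M1 cells, lithium-potentiated; 30 min at 37C. IP1 detected by competitive TR-FRET after 10 min lysis at RT. Hill-fitted AC50.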
An asterisk follows results filed as active; ? = inconclusive; · = no result given; ! = not active in a repeat; [ ] = remark or other dose. A selection: hits, their analogues and other compounds. The true share with any hit is near 11%. Unless noted, calls come from the whole dose curve; as a rule, active = well fitted curve in the direction sought with a large enough effect; inconclusive = small, poorly fitted or top-dose-only effect, or another doubt; inactive = no such curve, though single readings can be large; an effect the other way counts as inactive or inconclusive. Unless noted, % is set by controls: 0 for no effect and ±100 for the full control effect.

SMILES	PNC inhibitor	ALDH1A1 inh	NPSR antagonist	HPGD inh	IMPase inh	IMPase Li inh
CC(C)CCNC(=O)c1c(N)n(Cc2ccc3c(c2)OCO3)c2nc3ccccc3nc12	-25	?	?	?	4	-7%[38.3 µM]
CC1=C2CCC3C4CCC(=O)[C@@]4(C)CCC3[C@]2(C)CCC1=O (stereo partly specified)	·	0%	·	-2%	·	-2%
CC(C)CN1CCC2(CC1)CCN(C(=O)Oc1ccccc1)CC2	·	4%	·	2%	·	42%
O=C1C(=O)c2ccccc2-c2ccccc21	?	2%	3.2µM*	-11%	15	35%[38.3 µM]
CCc1ccc(CN2CCN(C(=O)Cc3ccccc3)CC2)cc1	·	?	-1%	·	·	9%
CCCCC/C=C\C/C=C\C/C=C\C/C=C\CCCC(=O)NCCc1ccc(O)c(O)c1	·	16µM*!	·	?	·	15%
COCCOC(=O)c1c(N)n(Cc2ccc(OC)cc2)c2nc3ccccc3nc12	?	?	?	?	10	20%[38.3 µM]
CCOP(=O)(OCC)C(O)c1ccc(N(C)C)cc1 (stereo unspecified)	·	·	12%	·	·	·
Cc1cc(/C=C2\C(=O)NC(=O)N(Cc3ccco3)C2=O)c(C)n1-c1ccc(C(=O)O)cc1	·	·	7%	·	·	·
N#CC(C#N)=Cc1ccc(C=C(C#N)C#N)cc1	·	0.35µM*	?	·	·	·
CN1C(=O)/C(=C/C=C/c2ccco2)C(=O)NC1=S	·	·	1%	·	·	·
COc1ccc(P2(=O)Nc3ccccc3N2)cc1	25	24%	-13%[46.1 µM]	25µM*	?	3%[38.3 µM]
CC(C)CN(CC(C)C)c1ccc(C=C2C(=O)NC(=S)NC2=O)cc1[N+](=O)[O-]	4	11µM*	?	8.9µM*	5	7%[38.3 µM]
Cn1c(O)c(C=NCCN2CCOCC2)c(=O)[nH]c1=S	·	·	7%	·	·	·
CCOc1ccc(NC(=O)Cn2cc(C(=O)c3ccccc3)c3ccccc32)cc1	·	·	·	·	12	·
CCOC(=O)c1c(/N=C/c2c(O)n(-c3ccc(F)cc3)c(=S)[nH]c2=O)sc2c1CCCC2	-11	18µM*	-6%[46.1 µM]	0%	7	-15%[38.3 µM]
CC(C)OCCCNC(=O)c1c(N)n(Cc2cccs2)c2nc3ccccc3nc12	?	?	10µM*	?	4	3%[38.3 µM]
Cc1ccc(S(=O)(=O)CC(C)(O)C(=O)Nc2cccc(C(F)(F)F)c2)cc1 (stereo unspecified)	8	4%	-10%[46.1 µM]	-3%	1	-13%[38.3 µM]
O=C(c1cc(-c2cccnc2)nc2ccc(Cl)cc12)N1CCC2(CC1)OCCO2	8	7.1µM*	4%[46.1 µM]	-9%	-6	-1%[38.3 µM]
c1ccc(N2CC[C@@]3(CCCNC3)C2)cc1	·	?	·	-6%	·	31%
COc1cccc(CNC(=O)CSc2ccc(-c3ccco3)nn2)c1	·	13µM*	-5%	·	·	-15%
C/C(=N\Nc1ccccc1)c1c(O)n(C)c(=O)n(C)c1=O	?	25µM*	-3%	-11%	-5	21%
COC(=O)c1c(C)n(Cc2ccco2)c2ccc(O)cc12	0	20µM*	-8%[46.1 µM]	-24%	9	30%[38.3 µM]
O=[N+]([O-])c1cccc(CN2CCN(Cc3ccc(Cl)cc3)CC2)c1	·	?	-22%	·	·	16%
Cc1nc2c(=O)n(C)c(=O)nc-2n(C)n1	-93*	-5%	?	-18%	11	21%
SMILES	PNC inhibitor	ALDH1A1 inh	NPSR antagonist	HPGD inh	IMPase inh	IMPase Li inh
CN1C(=O)C(=Cc2ccc(Sc3ccccc3)o2)C(=O)N(C)C1=O	·	?	-14%	·	·	3%
c1ccc(-c2ccccc2)cc1	·	?	·	-13%	·	24%
O=c1c2ccccc2nc(CNCc2ccco2)n1-c1ccc(F)cc1	-83*	0%	-10%	-5%	·	6%
CN1CCCC2(CCN(C(=O)c3ccncc3)CC2)C1	·	-1%	·	-3%	·	17%
Cc1ccc(N2C(=O)NC(=O)/C(=C\C=C\c3ccco3)C2=O)cc1C	34	?	13µM*	10µM*	·	14%
CC12CCC3C(CC=C4CC5(CCC43C)OCCO5)C1CCC2=O (stereo unspecified)	·	-2%	-6%	·	·	-2%
COc1cc(CNC(=O)CCCC/C=C\C(C)C)ccc1O	·	3.5µM*	-20%	-8%	-5	5%
C/C(=N\Nc1ccccc1)c1c(O)n(Cc2ccccc2)c(=O)[nH]c1=O	30	-2%	-32%	28µM*	11	20%
COc1ccc2c(c1)c(C(=O)O)c(C)n2CC(C)C	28	-4%	-7%[46.1 µM]	-3%	8	-4%[38.3 µM]
CN(C)CCCN=Cc1c(O)n(CCc2ccccc2)c(=O)[nH]c1=O	19	1%	-1%[46.1 µM]	-1%	2	16%[38.3 µM]
O=C(c1ccco1)N1CCC[C@@]2(CCN(Cc3ccncc3)C2)C1	·	10µM*	·	-7%	·	-3%
CC(=O)c1ccc2c(c1)C1C(Cl)C(Sc3ccccc3[N+](=O)[O-])CC1C(c1ccccc1)N2 (stereo unspecified)	-97*	7.9µM*	?	-25%	?	101%
Cc1ccc(/C=C2/C(=O)NC(=O)N(Cc3ccc(F)cc3)C2=O)o1	·	·	-13%	·	·	·
CC(C)CN1CCC2(CC1)CCN(S(C)(=O)=O)CC2	·	2%	·	-9%	·	15%
Nc1c(C(=O)NCc2ccco2)c2nc3ccccc3nc2n1CCN1CCCCC1	?	?	?	?	10	23%[38.3 µM]
CCC(C)N1C(=O)/C(=C\c2cc3c4c(c2)CCCN4CCC3)C(=O)NC1=S (stereo unspecified)	11	0.32µM*	-40%	22µM*	·	7%
CC12CN3CC(C)(CN(C1)C3c1cccs1)C2=O (stereo unspecified)	·	8%	18%	·	·	-8%
C[C@H]1COC2=C1C(=O)C(=O)c1c2ccc2c1CCCC2(C)C	·	13µM*	?	·	·	4%
CN1C(=O)C(=Cc2ccccc2OCc2ccc(Cl)cc2)C(=O)N(C)C1=O	47	18µM*	-29%	22µM*	·	1%
Cc1ccc(/C=C2\C(=O)NC(=O)N(CCc3ccc(F)cc3)C2=O)o1	?	5µM*	-13%	3.5µM*	-1	21%
NS(=O)(=O)C[C-]1C=C[CH]([Sb-]([Cl])([Cl])([Cl])([Cl])[Cl])C=C1.c1ccncc1 (stereo unspecified)	·	3.5µM*	·	-10%	·	-5%
Cn1c(O)c(C(=O)c2ccccc2)c(=O)n(C)c1=O	41	-6%	-10%[46.1 µM]	-4%	1	-6%[38.3 µM]
